Paper PMC4336329 (PLoS ONE, 2015)
Screen size: about 310,000 compounds; about 14,000 (4.5%) showed an effect of 50% or more. Effects have a minus sign here. Many of the other results were omitted from the sample, so strong results are more common in it than they were.

Each compound was assayed against human ether-à-go-go-related gene (hERG) potassium channel (human, UniProt Q12809) (assay: primary screen, population patch clamp on CHO cells stably expressing hERG; higher = less effect of the substance).
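Note: peak tail current of the secondary pulse compared with the same well before compound.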

Chain of human ether-à-go-go-related gene (hERG) potassium channel (Q12809 whole entry, looked up): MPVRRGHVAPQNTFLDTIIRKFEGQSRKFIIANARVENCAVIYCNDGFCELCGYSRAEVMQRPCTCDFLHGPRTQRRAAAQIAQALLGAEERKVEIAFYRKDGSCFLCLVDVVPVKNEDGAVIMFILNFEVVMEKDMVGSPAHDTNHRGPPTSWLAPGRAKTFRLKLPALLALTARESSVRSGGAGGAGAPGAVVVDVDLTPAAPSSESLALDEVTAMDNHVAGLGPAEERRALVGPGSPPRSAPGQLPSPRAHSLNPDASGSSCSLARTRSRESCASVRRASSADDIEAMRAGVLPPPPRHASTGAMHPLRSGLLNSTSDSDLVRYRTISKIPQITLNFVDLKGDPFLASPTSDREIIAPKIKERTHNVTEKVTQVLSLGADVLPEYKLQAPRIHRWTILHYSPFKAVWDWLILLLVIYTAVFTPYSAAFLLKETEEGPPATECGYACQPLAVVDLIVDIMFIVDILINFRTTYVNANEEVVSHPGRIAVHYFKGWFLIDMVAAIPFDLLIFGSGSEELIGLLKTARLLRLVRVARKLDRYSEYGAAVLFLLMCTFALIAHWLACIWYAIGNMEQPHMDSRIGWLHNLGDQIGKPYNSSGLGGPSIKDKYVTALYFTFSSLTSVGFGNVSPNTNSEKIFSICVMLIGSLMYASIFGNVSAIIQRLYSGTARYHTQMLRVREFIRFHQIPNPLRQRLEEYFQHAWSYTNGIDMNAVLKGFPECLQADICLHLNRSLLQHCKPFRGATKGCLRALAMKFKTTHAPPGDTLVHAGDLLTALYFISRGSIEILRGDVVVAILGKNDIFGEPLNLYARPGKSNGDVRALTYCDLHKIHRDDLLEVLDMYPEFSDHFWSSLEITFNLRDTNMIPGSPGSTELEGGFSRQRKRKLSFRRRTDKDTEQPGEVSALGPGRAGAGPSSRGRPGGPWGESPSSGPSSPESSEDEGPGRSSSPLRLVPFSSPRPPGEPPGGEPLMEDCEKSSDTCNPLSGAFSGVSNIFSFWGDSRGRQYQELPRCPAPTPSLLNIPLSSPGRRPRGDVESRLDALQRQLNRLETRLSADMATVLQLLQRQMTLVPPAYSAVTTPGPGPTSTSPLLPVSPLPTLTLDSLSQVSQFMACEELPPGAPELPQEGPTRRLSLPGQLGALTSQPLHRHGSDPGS

| Structure (SMILES) | hERG current change (%, negative = inhibition) at 10uM [%] |
| --- | --- |
| COc1ccc(CCNC(=O)c2ccc(CN3CCC(Cc4ccccc4)CC3)cc2)cc1 | -15.6 |
| Cc1cc(SCC(=O)NN)c2cc(Br)ccc2n1 | -1.57 |
| COc1ccc(CCNC(=O)C2CCCN(Cc3nc(-c4ccccc4C)oc3C)C2)cc1OC (stereo not drawn) | -57.7 |
| O=C(Nc1ccccc1)C1CCN(S(=O)(=O)c2cccs2)CC1 | -16.4 |
| CN(C)CCNc1cnn(-c2ccccc2)c(=O)c1Cl | 14.2 |
| COc1ccc(OCc2nnc(SCC(=O)NCc3ccco3)o2)cc1 | -14.4 |
| COc1ccc(C2/C=C\CN(CC3CC3)CC(=O)N2Cc2ccc(F)cc2)cc1 (stereo not drawn) | -21 |
| CCN(Cc1ccccc1)C(=O)CN1C(=O)COc2ccc(S(=O)(=O)NC3CCCC3)cc21 | -54.2 |
| O=C(CSc1nnc(-c2ccco2)n1Cc1ccccc1)c1ccccc1 | -18.4 |
| O=C(Cc1ccccc1[N+](=O)[O-])N/N=C/c1cccnc1 | 10 |
| COc1ccc(OCC(=O)N/N=C(\C)CC(=O)Nc2ccc(OC)cc2[N+](=O)[O-])cc1 | -93.8 |
| CC1(C)Cc2nc3oc4c(SCC(N)=O)ncnc4c3cc2CO1 | 4.95 |
| Cc1ccc(NS(=O)(=O)c2c(C)[nH]c(=O)[nH]c2=O)c(C)c1 | 24.3 |
| Cc1nc2cc(-c3ccccc3)nn2c(C)c1CCC(=O)N1CCN(c2ccccc2)CC1 | -65.7 |
| CCCn1cc(CN2CCC(Cc3cccc(F)c3)(C(=O)OCC)CC2)c(C)n1 | -67.2 |
| Cc1c(NC(=O)c2ccco2)cccc1C(=O)NN1C(=O)c2ccccc2C1=O | 16.4 |
| O=C(N/N=C/c1ccc(N2CCOCC2)cc1)c1ccc(NS(=O)(=O)c2cccs2)cc1 | 9.69 |
| Cc1onc(-c2c(F)cccc2Cl)c1C(=O)OCC(=O)NCc1ccco1 | 5.77 |
| COc1ccc(NC(=O)N2CCC(c3ccccc3)C2)c(OC)c1 (stereo not drawn) | -1.5 |
| CCOC(=O)CSc1nnc(CNC(=O)c2ccccc2OC)n1-c1ccc(OC)cc1 | -28.8 |
| CCOC(=O)c1cnc2ccc(C(=O)OC)cc2c1NCCc1ccc(OC)c(OC)c1 | -3.95 |
| O=c1cc(CN2CCN(S(=O)(=O)c3ccc4c(c3)OCCO4)CC2)c2ccc(O)cc2o1 | -4.32 |

| Structure (SMILES) | hERG current change (%, negative = inhibition) at 10uM [%] |
| --- | --- |
| CCSc1nnc(NC(=O)CCNS(=O)(=O)c2cc(Br)cnc2N)s1 | 0.00778 |
| C=CCNc1ncnc2c1[nH]c1ccc(Cl)cc12 | -7.82 |
| O=c1c2c3nc4ccccc4nc3n(/N=C/c3ccccn3)c2ncn1-c1ccccc1 | 19.8 |
| COCCN(C(=O)c1ccccc1F)c1nc(-c2ccc(OC)cc2)cs1 | 16.7 |
| O=C(O)c1cc(=O)c2cc(Cl)ccc2o1 | 17.3 |
| COC(=O)C1CCN(c2ccc([N+](=O)[O-])cc2)CC1 | -21.7 |
| Cc1ccc(S(=O)(=O)c2c(C)cc(C)[nH]c2=O)cc1 | 20.3 |
| O=C(C1CCCN(c2ncnc3c2nc2n3CCCCC2)C1)N1CCN(c2ccc(F)cc2)CC1 (stereo not drawn) | -66.8 |
| O=C(Cc1ccccc1)N1CCN(C(=O)c2ccc([N+](=O)[O-])cc2)CC1 | -51 |
| COCCNC(=O)COc1ccc(C)cc1C | 10.4 |
| COc1ccc(-c2ccc(=O)n(Cc3ccccc3)n2)cc1 | -5.74 |
| N#Cc1ccccc1Oc1ccccc1C=O | -16.8 |
| CCOC(=O)c1ccccc1NC(=O)COC(=O)CN1C(=O)C2CC=CCC2C1=O (stereo not drawn) | -2.8 |
| O=C(O)CC/C(=N\Nc1ccc([N+](=O)[O-])cc1S(=O)(=O)N1CCOCC1)c1cccs1 | -9.21 |
| Cc1cc(N2CCC(C(=O)NC3CC3)CC2)nc(-c2ccccc2)n1 | -46 |
| CS(=O)(=O)Nc1ccc(C(=O)N2CCCC2)cc1 | -7.75 |
| COc1ccc(C)cc1NC(=O)c1cccc(-c2ccc(OC(C)=O)cc2)c1 | 28.5 |
| CC(C)(C)c1ccccc1NC(=O)c1ccc2c(c1)SC1=NS(=O)(=O)CCN12 | 6.51 |
| CCN(CC)CCn1c2c(c(SCC(=O)Nc3cc(C)on3)nc1=O)CCCC2 | -25 |
| CN1c2ccsc2/C(=N/NC(=O)c2c(F)cccc2F)CS1(=O)=O | 4.31 |
| COc1ccc(CCN2C(=O)C(C)=C(C)C2=O)cc1OC | 11.7 |
| COc1ccc(-c2cn(Cc3cccc(OC)c3)nn2)cc1 | -0.524 |

| Structure (SMILES) | hERG current change (%, negative = inhibition) at 10uM [%] |
| --- | --- |
| CC1CCCCN1C(=O)/C(=C\c1ccccc1)c1ccccc1 (stereo not drawn) | -17.4 |
| O=C(c1cccc(Cl)c1)N1CCN(Cc2ccc3c(c2)OCO3)CC1 | -16.6 |
| CC(=O)N1CCN(c2ccc(N=Cc3c(O)n(-c4ccc(Cl)cc4)c(=O)[nH]c3=O)cc2)CC1 | 1.55 |
| C=CCSC1=C(C#N)C2(CCCCC2)C(C#N)C(=O)N1 (stereo not drawn) | -3.87 |
| O=C(CN(Cc1ccccc1Cl)C(=O)c1csnn1)NCc1ccc(F)cc1 | -50.4 |
| O=C1CCC(c2ccccc2)=NN1 | 9.05 |
| O=C(N[C@@H](c1ccccc1)[C@@H]1C[C@H]1C(=O)O)OCc1ccccc1 | 15.1 |
| COc1nc(NCCO)nc(Nc2ccc([N+](=O)[O-])cc2)n1 | -40.2 |
| Cc1cc(C(=O)CN2C(=O)c3ccccc3C2=O)c(C)n1C1CC1 | -1.31 |
| CC(=O)c1c(N2CCN(c3ccccc3)CC2)nc(=S)n(-c2ccccc2)c1C | -20.1 |
| O=C(N/N=C/c1cn(-c2ccccc2)nc1-c1cccs1)c1ccncc1 | -10.2 |
| Cc1ccc(S(=O)(=O)N2CCC(=O)N(C(COCc3ccc(Cl)cc3)C(C)C)CC2)cc1 (stereo not drawn) | -51.7 |
| CC(C)Cc1ccc(CN2CCCC(NC(=O)CSc3nncn3C)C2)cc1 (stereo not drawn) | -23.7 |
| Cc1ccc(-n2c(=O)cc(NCc3cccnc3)[nH]c2=O)cc1 | -65.5 |
| O=C(Nc1ccc2c(c1)OCO2)C(c1ccc(Cl)cc1)N1CCN(C(=O)c2ccco2)CC1 (stereo not drawn) | -40 |
| CC(C)(C)OC(=O)N[C@@H](CCCCNC(=O)OCc1ccccc1)c1nnc([C@H](CCCCNC(=O)OCc2ccccc2)NC(=O)OC(C)(C)C)o1 | -22.6 |
| Cc1ccc2nc(SCc3cn4c(C)cc(C)nc4n3)[nH]c2c1 | -20.9 |
| O=C(c1cc2ccccc2oc1=O)N1CCN(CCc2ccccc2)CC1 | -71.8 |
| O=C(NCCN1CCOCC1)c1ccc(Cl)cc1 | 16 |
| COC(=O)c1[nH]c2cc(OC)ccc2c1NC(=O)CCN1CCN(c2ccccc2)CC1 | -67 |
| CN(Cc1ccccc1)C1CCN(Cc2ccccc2[N+](=O)[O-])CC1.O=C(O)C(=O)O | -59.6 |
| O=C(CSc1nnc(-c2ccncc2)n1-c1ccccc1)NC1CC1 | 4.69 |

| Structure (SMILES) | hERG current change (%, negative = inhibition) at 10uM [%] |
| --- | --- |
| Cc1cc(C)cc(OCC(=O)O/N=C(\N)c2ccccn2)c1 | -6.54 |
| Cc1ccc(OCc2cc(C(=O)N3CCCCCCC3)no2)cc1C | 3.22 |
| O=C1CC(N2CCC(c3nc4ccccc4o3)CC2)C(=O)N1c1ccc(Cl)c(C(F)(F)F)c1 (stereo not drawn) | 6.87 |
| COc1ccc(N2CCN(C(=O)c3ccc(SC)cc3OC)CC2)cc1 | -55.3 |
| COc1ccccc1CNC(=S)Nc1ccc2nc(N3CCN(C)CC3)cc(C)c2c1 | -1.77 |
| Cc1cc(=O)n2c3ccccc3n(CC(O)CN3CCOCC3)c2c1C#N (stereo not drawn) | 17.9 |
| Cc1cc2nc(-c3cccc(NC(=O)c4ccc(Br)o4)c3C)oc2cc1C | 5.67 |
| Cc1ccc(N2C(=O)C(CC(=O)Nc3cccc(F)c3)N(CCc3ccncc3)C2=O)cc1 (stereo not drawn) | -52.3 |
| Clc1ccc(-c2noc(CN3CCOCC3)n2)cc1 | 4.83 |
| COc1ccccc1NC(=O)c1cc2c(=O)n(C)c3ccccc3c2n1C | 1.19 |
| CCN(C1CCS(=O)(=O)C1)S(=O)(=O)c1cccs1 (stereo not drawn) | 14.8 |
| O=C(OCC1OC(Oc2ccc(O)cc2)C(O)C(O)C1O)c1ccccc1 (stereo not drawn) | 14.5 |
| CNC(=O)c1c(NC(NC(=O)c2ccco2)C(=O)c2ccc(Cl)cc2)sc2c1CCCC2 (stereo not drawn) | -20.3 |
| COc1ccc(C2c3ccc(O)cc3Oc3ncn(CC(C)C)c(=N)c32)cc1 (stereo not drawn) | -69.8 |
| Cc1ccc(NC(=O)C(c2ccccc2)N2CCN(C(=O)c3ccco3)CC2)cc1Cl (stereo not drawn) | -21.3 |
| CCN(CCCNC(=O)c1nn(C)c2c1CS(=O)(=O)c1ccccc1-2)Cc1ccccc1 | -60.3 |
| CCOc1ccc(S(=O)(=O)N2CCCCC2)cc1NC(=O)CC1OC(=O)c2ccccc21 (stereo not drawn) | -31.3 |
| Cc1ccc(N2CN(CCC3=CCCCC3)CNC2=S)cc1 | 18 |
| O=C(NCc1ccco1)C12CN(Cc3ccccc3)CC1C(c1ccc([N+](=O)[O-])cc1)=NO2 (stereo not drawn) | -70.8 |
| Cc1ccc(C(=O)NCc2ccncc2)cc1S(=O)(=O)N1CCCCC1 | -30.5 |
| Cc1nc2ccccn2c1C(=O)N/N=C/c1ccccc1[N+](=O)[O-] | 2.26 |
